PubChem BioAssay (NCI)
The panel holds about 83,000 compounds, 20% with a hit somewhere; the sample as a whole holds those more often.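 Each cell line was grown in a 96-well plate and treated with one concentration of compound for 48 hours. Values below 10 were considered active.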 Values without a mark were called inactive. Activity calls are given as the source filed them.

System: HL-60(TB) leukemia
Test: NCI-60 one-dose screen, 48 h (100 = growth as untreated, 0 = no growth, -100 = all killed)
Settings: 10 µM unless noted

| Compound | growth |
| --- | --- |
| CCNC(=O)Oc1ccc(/C(=C(\C)c2ccc(Cl)cc2)c2ccc(OCCN(CC)CC)cc2)cc1 | 23.9% |
| C/C1=C\CCC2(C)OC2CC2CCC(C)(O)C(CC1)C2(C)C (stereo not given) | 142% |
| O=C(Nc1cc(Cl)ccc1O)c1ccccc1Nc1ccnc(C(F)(F)F)c1 | -38.1% (active) |
| COc1cc(/C=C/c2nc(Nc3ccc(S(=O)(=O)Nc4cc(C)on4)cc3)c3ccccc3n2)ccc1O | 27.4% |
| COc1cc2nc3cc([N+](=O)[O-])ccc3c(NCCNCC(C)O)c2cc1OC (stereo not given) | -16.8% (active) |
| CC1(C)CC(=O)C2=C(C1)N(c1ccc(OC(F)(F)F)cc1)C(N)=C(C#N)C2c1ccc(Cl)cc1 (stereo not given) | 102% |
| CN(C)c1ccc(C2C(C#N)=C(/N=C/c3ccccc3)Oc3c2ccc2ccccc32)cc1 (stereo not given) | 29.5% |
| CN(C)C/C=C/C(=O)Nc1cc2c(Nc3ccc(F)c(Cl)c3F)ncnc2cc1OCCOC(F)F | 13.2% |
| CCCCCCCCCC[N+](C)(C)N | 90.2% |
| CC1OC(OC2C(OC3CCC4(C)C(CCC5(C)C4CC=C4C6CC(C)(C)CCC6(CO)C(O)CC45C)C3(C)C)OC(C(=O)O)C(OC3OC(COC4OC(CO)C(O)C(O)C4O)C(O)C(O)C3O)C2O)C(O)C(O)C1O (stereo not given) | -73% (active) |
| CCCCOc1nc2ccc(OC)cc2cc1-c1cc(-c2ccc(Cl)cc2)nc(-c2ccc(Cl)cc2)c1 | 103% |
| CN1CCN(c2ccc(NC3=C(Cl)C(=O)c4ncccc4C3=O)cc2C#N)CC1 | -26.3% (active) |
| O=C(CCCOc1ccc(Br)cc1)Nc1ncc(Cc2ccc(F)cc2)s1 | 34.7% |
| COc1cc2c(=O)n(CCCN(C)C)c3c4cc[nH]c4ncc3c2cc1OC | 75.3% |
| OCCn1cccn1 | 99.2% |
| Nc1ccccc1NC(=O)c1ccc(-n2nc(-c3ccccc3)c3ccccc32)cc1 | -4.94% (active) |
| Cc1cc(Nc2c3ccccc3nc3ccccc23)ccc1NS(C)(=O)=O | 32.2% |
| C=C1C(=O)O[C@H]2[C@H]1CC/C(CNC(=O)C(C)c1ccc(CC(C)C)cc1)=C\CC[C@@]1(C)O[C@@H]21 (stereo not given in full) | -24.4% (active) |
| Cc1c(NCC(=O)Nc2nc3ccccc3[nH]2)c(=O)n(-c2ccccc2)n1C | 98.5% |
| O=C1c2ccccc2C(=O)c2c1c(C(=O)NCc1ccccc1)c1ccccn21 | 88.7% |

| Compound | growth |
| --- | --- |
| O=C1c2c(O)cc(O)cc2-c2c(-c3ccc(O)cc3)oc3cc(O)cc1c23 | 17% |
| O=[N+]([O-])c1ccccc1C(O)Cc1ccc2ccccc2n1 (stereo not given) | 107% |
| COc1cc2nc(Cl)nc(Nc3cccc(C(=O)/C=C/c4ccc(Cl)cc4)c3)c2cc1OC | 51.7% |
| CN(C)CCOc1cccc(-c2nc3sccn3c2-c2ccnc(S(C)(=O)=O)n2)c1 | 104% |
| COc1ccccc1/C=C1\Oc2cc(OCCN3CCCC3)ccc2C1=O | 97.1% |
| O=C1/C=C/[C@@H](O)[C@@H]2C[C@@H](O)C[C@H]2/C=C/CCC[C@H](CCc2ccccc2)O1 | 3.95% (active) |
| COc1cc(C=C2C(=O)NC(=S)NC2=O)cc(CN2CCCC2)c1O | 108% |
| CCn1c(Cc2ccccc2Nc2c(Cl)cccc2Cl)nnc1SCC(=O)Nc1cccc(OC)c1 | 53.6% |
| CCC1CN2C(=N1)c1ccccc1-c1cc(Cl)ccc12 (stereo not given) | 2.51% (active) |
| Nc1c(C(=O)c2ccccc2)sc2nc(-c3cccs3)ccc12 | 9.36% (active) |
| Clc1ccc2c(NCCCNc3nc(-n4ccnc4)nc4ccccc34)ccnc2c1 | 69.4% |
| CC(=O)c1nc2ccccc2n1CCn1cc(CC(N)C(=O)O)c2ccccc21 (stereo not given) | 100% |
| COc1ccc(-c2nc(SCC(C)C)nc(Nc3ccc(C)cc3)c2C#N)cc1 | 92.3% |
| CNc1ccc(-c2cc(=O)oc3ccc(Cl)cc23)cc1 | -13.5% (active) |
| CNC(=O)c1c(NC(=O)c2ccc(C(C)C)cc2)sc2c(CN(C)C)c(O)ccc12 | 85.9% |
| c1ccc(-c2oc(-c3ccccc3)c(CN3CCCCC3)c2CN2CCCCC2)cc1 | 27% |
| CC(C)=CCC/C(C)=C/CC/C(C)=C/CC/C=C(\C)CC/C=C(\C)CCC(=O)Nc1ccn(C2OC(CO)C(O)C2(F)F)c(=O)n1 (stereo not given) | -21.3% (active) |
| Cc1c(Cn2cc(COc3ccc(Br)cc3)nn2)c(C)c(Cn2cc(COc3ccc(Br)cc3)nn2)c(C)c1Cn1cc(COc2ccc(Br)cc2)nn1 | 89.8% |
| C=C(C)[C@@H]1CCC[C@]2(C(=O)O)CC[C@]3(C)[C@@H](CC[C@@H]4[C@@]5(C)C/C(=C/c6ccncc6)C(=O)C(C)(C)[C@@H]5CC[C@]43C)[C@@H]12 | -5.12% (active) |
| COc1cc(-c2cc(/C=C3\C(=O)Nc4ccccc43)[nH]n2)cc(OC)c1OC | -12.1% (active) |
